According to the supplement of paper PMC10849652:
Targets with a hit are over-represented here; the source holds about 7,900 in all. About 0.6% of all pairs of compound and target were hits. Values without a mark were called inactive.

Compound: Cn1cncc1[C@@](N)(c1ccc(Cl)cc1)c1ccc2c(c1)c(-c1cccc(Cl)c1)cc(=O)n2C [tipifarnib]
Experiment: log2 fold change, soluble protein after heating vs DMSO (PISA); higher = thermal stabilisation; K562 cells, 10 uM, 30 min; active = over 0.2 and 3.5 SD of the protein, either way, in both replicates (recomputed)
How it was run: (§1)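 For each measurement, 10 μM compound was applied for 30 min to K562 cells at 2×10^6 cells/mL. Aliquots were heated for 3 min across 48°C-58°C, pooled, and extracted in PBS with 0.5% NP-40 at 4°C; the supernatant after 21,000xg for 90 min was soluble protein. This was quantified by TMTpro 16plex LC-MS/MS with channel sums equalised, and thermal stability was reported relative to control samples from duplicates, on a log2 fold-change scale.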

Chain of UniProt O75122 (O75122 whole entry, looked up): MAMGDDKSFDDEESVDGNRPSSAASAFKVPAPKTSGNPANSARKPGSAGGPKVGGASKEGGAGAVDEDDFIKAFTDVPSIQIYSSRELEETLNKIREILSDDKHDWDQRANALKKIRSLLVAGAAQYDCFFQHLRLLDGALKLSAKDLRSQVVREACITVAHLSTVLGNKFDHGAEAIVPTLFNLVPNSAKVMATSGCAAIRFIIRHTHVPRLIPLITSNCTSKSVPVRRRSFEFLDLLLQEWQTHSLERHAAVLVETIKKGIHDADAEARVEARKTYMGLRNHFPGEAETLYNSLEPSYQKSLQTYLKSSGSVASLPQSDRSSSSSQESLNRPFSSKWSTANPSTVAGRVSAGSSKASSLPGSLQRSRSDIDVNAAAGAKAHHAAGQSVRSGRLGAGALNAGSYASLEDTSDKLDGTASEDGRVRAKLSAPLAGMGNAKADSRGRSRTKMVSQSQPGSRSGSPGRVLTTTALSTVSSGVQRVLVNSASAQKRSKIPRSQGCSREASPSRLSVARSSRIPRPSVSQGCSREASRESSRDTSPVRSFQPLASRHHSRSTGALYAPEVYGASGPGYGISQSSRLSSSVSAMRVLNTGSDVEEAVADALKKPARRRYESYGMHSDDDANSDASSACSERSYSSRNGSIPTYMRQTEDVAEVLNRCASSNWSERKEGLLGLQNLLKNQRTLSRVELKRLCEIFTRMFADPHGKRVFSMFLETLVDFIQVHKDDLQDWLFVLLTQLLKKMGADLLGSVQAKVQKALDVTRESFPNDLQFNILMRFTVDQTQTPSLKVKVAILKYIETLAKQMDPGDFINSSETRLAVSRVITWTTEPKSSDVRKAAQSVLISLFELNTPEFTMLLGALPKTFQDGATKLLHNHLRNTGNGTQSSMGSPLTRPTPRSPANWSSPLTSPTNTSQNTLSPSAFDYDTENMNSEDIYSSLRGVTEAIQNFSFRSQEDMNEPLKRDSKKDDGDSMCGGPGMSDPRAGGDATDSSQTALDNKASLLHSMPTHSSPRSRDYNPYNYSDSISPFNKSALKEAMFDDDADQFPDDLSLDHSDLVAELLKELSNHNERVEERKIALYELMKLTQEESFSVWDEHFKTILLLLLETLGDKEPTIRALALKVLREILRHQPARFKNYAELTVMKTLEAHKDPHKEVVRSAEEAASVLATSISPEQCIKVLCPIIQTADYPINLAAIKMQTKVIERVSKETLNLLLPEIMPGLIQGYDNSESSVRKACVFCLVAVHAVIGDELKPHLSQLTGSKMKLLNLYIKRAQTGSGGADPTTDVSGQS
Chain of UniProt P33552 (P33552 whole entry, looked up): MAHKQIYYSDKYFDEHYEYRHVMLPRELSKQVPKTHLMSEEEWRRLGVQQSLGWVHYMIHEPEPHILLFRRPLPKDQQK
Chain of UniProt Q13286 (Q13286 whole entry, looked up): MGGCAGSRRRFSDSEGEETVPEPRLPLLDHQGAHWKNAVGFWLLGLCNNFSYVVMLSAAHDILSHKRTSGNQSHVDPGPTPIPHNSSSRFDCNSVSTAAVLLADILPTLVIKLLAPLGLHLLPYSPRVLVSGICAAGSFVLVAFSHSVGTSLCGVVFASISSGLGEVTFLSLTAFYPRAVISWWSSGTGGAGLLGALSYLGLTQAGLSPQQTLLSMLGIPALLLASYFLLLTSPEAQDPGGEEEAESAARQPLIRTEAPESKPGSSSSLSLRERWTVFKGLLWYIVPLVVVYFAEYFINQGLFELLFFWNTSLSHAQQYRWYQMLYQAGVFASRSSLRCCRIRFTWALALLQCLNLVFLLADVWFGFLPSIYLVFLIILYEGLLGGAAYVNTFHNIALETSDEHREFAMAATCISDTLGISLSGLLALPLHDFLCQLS
Chain of UniProt Q6UUV7 (Q6UUV7 whole entry, looked up): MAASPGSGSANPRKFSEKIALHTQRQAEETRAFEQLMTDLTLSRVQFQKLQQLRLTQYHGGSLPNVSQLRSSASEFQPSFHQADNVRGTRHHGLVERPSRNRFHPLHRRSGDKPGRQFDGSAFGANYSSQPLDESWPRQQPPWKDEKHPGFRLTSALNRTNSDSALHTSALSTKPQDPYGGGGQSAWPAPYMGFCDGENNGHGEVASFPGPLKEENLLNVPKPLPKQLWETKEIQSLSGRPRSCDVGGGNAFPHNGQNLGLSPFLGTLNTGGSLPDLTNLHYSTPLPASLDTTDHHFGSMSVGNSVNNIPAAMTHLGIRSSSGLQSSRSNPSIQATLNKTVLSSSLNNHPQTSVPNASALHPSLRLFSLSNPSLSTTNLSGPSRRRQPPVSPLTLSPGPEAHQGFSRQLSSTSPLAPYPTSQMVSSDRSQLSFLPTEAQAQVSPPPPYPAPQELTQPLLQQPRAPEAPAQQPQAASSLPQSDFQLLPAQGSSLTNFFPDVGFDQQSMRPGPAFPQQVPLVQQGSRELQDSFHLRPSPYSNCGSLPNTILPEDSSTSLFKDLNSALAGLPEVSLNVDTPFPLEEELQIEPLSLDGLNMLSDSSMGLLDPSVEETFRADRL
Chain of UniProt Q92828 (Q92828 whole entry, looked up): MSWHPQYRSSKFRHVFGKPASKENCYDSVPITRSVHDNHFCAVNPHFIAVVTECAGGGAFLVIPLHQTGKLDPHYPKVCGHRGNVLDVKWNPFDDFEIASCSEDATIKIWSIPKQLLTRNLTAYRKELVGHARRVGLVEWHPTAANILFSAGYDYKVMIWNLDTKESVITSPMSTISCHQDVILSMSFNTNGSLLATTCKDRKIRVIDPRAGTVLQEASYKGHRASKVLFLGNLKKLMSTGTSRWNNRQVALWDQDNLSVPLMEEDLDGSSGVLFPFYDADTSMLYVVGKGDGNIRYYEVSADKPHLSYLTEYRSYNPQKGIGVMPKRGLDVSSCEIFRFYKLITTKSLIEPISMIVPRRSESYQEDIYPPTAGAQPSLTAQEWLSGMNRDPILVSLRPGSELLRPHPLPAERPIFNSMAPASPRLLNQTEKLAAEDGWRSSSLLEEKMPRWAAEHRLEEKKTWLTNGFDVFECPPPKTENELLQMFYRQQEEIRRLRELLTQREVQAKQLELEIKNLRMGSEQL
Chain of UniProt P30305 (P30305 whole entry, looked up): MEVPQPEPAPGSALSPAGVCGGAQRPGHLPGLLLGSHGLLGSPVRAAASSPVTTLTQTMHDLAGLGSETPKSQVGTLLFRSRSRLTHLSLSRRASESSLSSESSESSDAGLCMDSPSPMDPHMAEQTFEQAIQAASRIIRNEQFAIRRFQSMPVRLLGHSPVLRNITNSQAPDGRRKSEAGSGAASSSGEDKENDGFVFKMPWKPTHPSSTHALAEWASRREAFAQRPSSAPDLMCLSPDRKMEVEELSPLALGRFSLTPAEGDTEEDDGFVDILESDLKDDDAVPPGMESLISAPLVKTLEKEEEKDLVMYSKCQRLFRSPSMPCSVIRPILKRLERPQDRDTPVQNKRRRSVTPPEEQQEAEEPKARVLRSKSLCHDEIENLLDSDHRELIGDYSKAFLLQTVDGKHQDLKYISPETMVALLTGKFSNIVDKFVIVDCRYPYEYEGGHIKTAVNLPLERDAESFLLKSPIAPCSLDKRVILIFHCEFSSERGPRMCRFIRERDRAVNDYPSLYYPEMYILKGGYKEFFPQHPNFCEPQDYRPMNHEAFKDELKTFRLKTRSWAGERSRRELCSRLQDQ
Chain of UniProt O95628 (O95628 whole entry, looked up): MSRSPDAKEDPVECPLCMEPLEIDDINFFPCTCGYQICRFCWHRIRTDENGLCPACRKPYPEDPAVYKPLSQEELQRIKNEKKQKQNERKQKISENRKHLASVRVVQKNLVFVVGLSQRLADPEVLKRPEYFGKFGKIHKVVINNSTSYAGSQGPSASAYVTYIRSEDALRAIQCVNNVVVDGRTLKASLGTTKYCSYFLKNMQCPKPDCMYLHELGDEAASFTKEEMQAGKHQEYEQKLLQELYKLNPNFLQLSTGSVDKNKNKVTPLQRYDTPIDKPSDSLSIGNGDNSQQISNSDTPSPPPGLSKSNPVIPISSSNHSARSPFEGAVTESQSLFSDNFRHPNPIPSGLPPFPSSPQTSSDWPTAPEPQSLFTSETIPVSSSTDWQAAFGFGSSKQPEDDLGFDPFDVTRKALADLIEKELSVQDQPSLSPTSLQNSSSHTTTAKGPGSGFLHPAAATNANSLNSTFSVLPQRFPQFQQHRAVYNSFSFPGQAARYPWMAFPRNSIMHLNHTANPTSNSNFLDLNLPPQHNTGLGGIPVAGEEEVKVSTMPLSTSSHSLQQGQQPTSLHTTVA
Chain of UniProt P48729 (P48729 whole entry, looked up): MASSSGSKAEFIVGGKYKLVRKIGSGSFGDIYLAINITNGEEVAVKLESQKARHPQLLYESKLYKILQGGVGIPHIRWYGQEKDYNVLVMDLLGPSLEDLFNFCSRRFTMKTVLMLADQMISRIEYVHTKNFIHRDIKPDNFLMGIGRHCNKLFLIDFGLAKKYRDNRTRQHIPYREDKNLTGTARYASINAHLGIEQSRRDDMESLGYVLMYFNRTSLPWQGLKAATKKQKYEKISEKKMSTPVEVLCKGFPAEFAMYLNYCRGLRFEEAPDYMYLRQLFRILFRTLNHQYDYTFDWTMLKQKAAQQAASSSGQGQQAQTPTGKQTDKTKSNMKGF
Chain of UniProt Q96F85 (Q96F85 whole entry, looked up): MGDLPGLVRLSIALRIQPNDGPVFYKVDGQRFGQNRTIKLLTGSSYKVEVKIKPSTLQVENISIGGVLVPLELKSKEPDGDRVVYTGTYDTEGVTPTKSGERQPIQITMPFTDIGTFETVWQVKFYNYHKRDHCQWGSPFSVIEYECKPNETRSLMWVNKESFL
Chain of UniProt Q9UBY8 (Q9UBY8 whole entry, looked up): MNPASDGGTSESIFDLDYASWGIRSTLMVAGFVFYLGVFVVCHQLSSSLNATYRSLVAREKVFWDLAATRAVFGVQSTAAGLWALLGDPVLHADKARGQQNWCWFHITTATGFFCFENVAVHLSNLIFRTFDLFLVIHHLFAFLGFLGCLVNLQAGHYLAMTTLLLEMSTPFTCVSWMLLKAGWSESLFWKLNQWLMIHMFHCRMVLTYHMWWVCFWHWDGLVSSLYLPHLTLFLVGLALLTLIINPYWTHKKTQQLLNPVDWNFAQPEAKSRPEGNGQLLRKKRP

Target	log2 fold change
CCND3 (UniProt P30281)	0.026
CORO2A (UniProt Q92828)	-0.005
CFAP58 (UniProt Q5T655)	-0.108
CNRIP1 (UniProt Q96F85)	-0.075
CNN1 (UniProt P51911)	0.049
CNOT4 isoform 9 (UniProt O95628)	-0.019
CCNT2 (UniProt O60583)	0.08
CLASP2 (UniProt O75122)	0.045
CFAP47 (UniProt Q6ZTR5)	0.047
CLN3 (UniProt Q13286)	0.1
CCDC82 (UniProt Q8N4S0)	0.01
CDC25B isoform 4 (UniProt P30305)	0.022
COMMD3-BMI1 (UniProt R4GMX3)	0.435
CEBPZOS (UniProt A8MTT3)	-0.044
CEMIP2 (UniProt Q9UHN6)	0.033
CSNK1A1 isoform 3 (UniProt P48729)	0.165
CLN8 (UniProt Q9UBY8)	0.003
C5orf30 (UniProt Q96GV9)	0.152
CKS2 (UniProt P33552)	-0.047
CRTC3 (UniProt Q6UUV7)	-0.302

Compound: FC(F)(F)c1ccc(/C=C/c2nc(COc3ccc(CCCCn4ccnn4)cc3)co2)cc1 [mubritinib]
Experiment: as above
How it was run: as §1

Target	log2 fold change
CCND3 (UniProt P30281)	0.024
CORO2A (UniProt Q92828)	0.048
CFAP58 (UniProt Q5T655)	0.127
CLINT1 (UniProt Q14677)	-0.007
CLPTM1L (UniProt G5E9Z2)	0.047
CNRIP1 (UniProt Q96F85)	-0.148
CNN1 (UniProt P51911)	0.009
CNOT4 isoform 9 (UniProt O95628)	0.055
CCNT2 (UniProt O60583)	-0.209
CLASP2 (UniProt O75122)	0.027
CLN3 (UniProt Q13286)	0.09
CCDC82 (UniProt Q8N4S0)	0.087
CCNDBP1 (UniProt O95273)	-0.045
CDC25B isoform 4 (UniProt P30305)	0.074
CEBPZOS (UniProt A8MTT3)	0.121
CREB3L2 (UniProt Q70SY1)	0.13
CEMIP2 (UniProt Q9UHN6)	-0.024
CCNL1 (UniProt Q9UK58)	0.122
CSNK1A1 isoform 3 (UniProt P48729)	0.055
CLN8 (UniProt Q9UBY8)	-0.08
CDK2AP2 (UniProt O75956)	0.028
CKS2 (UniProt P33552)	0.325
CD68 (UniProt P34810)	-0.003
CRTC3 (UniProt Q6UUV7)	-0.168
